Screens as filed in PubChem.
The list is not random: actives were taken first. Their share in the collection is about 5.6%.
RORg inh: inhibitors of mouse ROR gamma transcriptional activity; P51450; Drosophila S2 Gal4-RORgamma UAS-luciferase reporter, 20 h; Potency, µM (doses to about 53.6 µM), most hits filed as inhibitors; 310,000 compounds, 5.4% hits; AID 2551; further: nearly all actives have a fitted effect of over 60% in size
Target sequence (P51450 whole entry, looked up, the tested form may be a part): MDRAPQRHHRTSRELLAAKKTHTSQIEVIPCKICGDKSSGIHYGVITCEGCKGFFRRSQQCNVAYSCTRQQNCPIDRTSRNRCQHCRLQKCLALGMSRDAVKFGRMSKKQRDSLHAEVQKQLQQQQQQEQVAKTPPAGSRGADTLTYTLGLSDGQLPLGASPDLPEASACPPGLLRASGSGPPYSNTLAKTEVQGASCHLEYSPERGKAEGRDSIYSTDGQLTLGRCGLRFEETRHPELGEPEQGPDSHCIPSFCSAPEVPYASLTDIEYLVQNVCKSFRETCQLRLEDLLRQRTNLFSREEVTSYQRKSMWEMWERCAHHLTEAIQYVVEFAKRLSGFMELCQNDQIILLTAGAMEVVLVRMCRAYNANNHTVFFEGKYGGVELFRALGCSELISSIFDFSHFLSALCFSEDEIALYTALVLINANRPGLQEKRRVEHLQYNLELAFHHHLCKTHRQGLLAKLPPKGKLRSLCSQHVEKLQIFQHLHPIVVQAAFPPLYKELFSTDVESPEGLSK
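Read-out: Photinus luciferase luminescence; inhibitors lower reporter signal. Insect Schneider cells with Gal4-ROR gamma fusion under metallothionein promoter, UAS reporter; 700 uM final copper sulfate induction, 20 hr, ambient temperature.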
Six1-Eya2 blk: inhibitors of human Six1/Eya2 interaction; Q15475+O00167; AlphaScreen GST-Six1/His-Eya2 binding, biochemical; stronger effect = lower value; activity change, % (no concentration beside the values); 360,000 compounds, 0.56% hits; AID 651725; in the data active means activity change below about -65%; inconclusive means mostly about -30% to -63%
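Compounds are tested against tagged Six1 and Eya2 proteins bridged by glutathione donor and nickel acceptor beads; after a one-hour incubation at 37 °C without light, AlphaScreen emission is recorded.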
CtBP-E1A inh: inhibitors of CtBP/E1A interaction; AlphaScreen GST-E1A/His-CtBP binding, 1536-well; stronger effect = lower value; activity change, % (no concentration beside the values); 340,000 compounds, 0.49% hits; in the data active means activity change below about -65%; inconclusive means mostly about -30% to -63%
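Homogeneous bead-based format: GST-tagged E1A captured on glutathione donor beads, His-tagged CtBP on nickel acceptor beads; compounds precede bead addition by 2 h at 37 °C.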
PKM2 activator: increases activity of human pyruvate kinase M2 | purified PKM2, Kinase-Glo ATP luminescence, activation; response scale: 0% is enzyme alone, no compound | AID 1631 | Potency, µM (highest dose often 57.5 µM), most hits filed as activators | 260,000 compounds, 0.34% hits; further: nearly all actives have a fitted effect of over 55% in size
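Purified hPK-M2 (>95%) run at intermediate activity with 0.1 mM ADP and 0.5 mM PEP in 50 mM imidazole pH 7.2, KCl, MgCl2; 1 h room temperature. ATP formed read by Kinase-Glo luminescence; normalized to uninhibited and no-enzyme controls.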
Gal4-VP16 FLuc: Gal4-VP16 reporter inhibition counter-screen. Drosophila S2 Gal4-VP16 UAS-luciferase, luminescence, 20 h. Potency, µM (top dose mostly 53.6 µM), actives largely listed as inhibitors. 310,000 compounds, 3.5% hits;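 further: Gal4-VP16 expression switched on by copper sulfate through the metallothionein promoter; nearly all actives have a fitted effect of over 50% in size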
Hits are given with their value; . = inactive; ? = inconclusive; / = no result given; [ ] = dose if it differs, or a comment. Unless noted, the call rests on the fitted dose curve; in most records, active means well fitted curve in the direction sought with a large enough effect; inconclusive means small, poorly fitted or top-dose-only effect, or another doubt; inactive means no such curve, though single readings can be large; an effect the other way counts as inactive or inconclusive.

SMILES	RORg inh	Six1-Eya2 blk	CtBP-E1A inh	PKM2 activator	Gal4-VP16 FLuc
Cc1ccc(NC(=S)NNC(=S)Nc2ccc(C)cc2)cc1	/	.	.	/	/
O=C(c1ccco1)N1CCC2(CC1)CN(c1ccccc1)C2	.	/	/	/	.
CCOc1ccc(Br)cc1S(=O)(=O)NCc1ccncc1	.	.	.	.	.
N#C/C(=C/c1ccco1)C(N)=S	.	.	.	.	.
CN1CCN(C(=S)Nc2ccccc2Cl)CC1	.	.	.	.	.
CC1CCCCN1C(=O)Cn1c(=O)oc2cc(S(=O)(=O)N3CCCC3)ccc21 (stereo unspecified)	2.5µM	.	.	.	.
CC(C)(C)n1nc2c(c1NC(=O)c1cccc(Cl)c1)CS(=O)(=O)C2	.	.	.	/	.
CC(=O)N/N=C(\C)c1ccc2c(c1)OCCO2	.	.	.	.	.
CCC(=O)Nc1ccc(NC(=S)NC(=O)/C=C/c2ccccc2)cc1	12.6µM	.	.	.	?
Nc1nonc1C(=O)NCCNCc1cc(Br)ccc1OCc1ccccc1F	?	.	.	.	4µM
COC(=O)c1ccc(COc2ccc(/C=N/NC(N)=S)cc2)o1	11µM	.	.	.	?
NNC(=S)Nc1c(F)cc(F)cc1Br	3.98µM	.	.	.	?
O=S(=O)(c1ccc(NC(=S)N/N=C/c2ccc(O)c(O)c2)cc1)N1CCOCC1	.	.	.	.	.
CCn1c(CCc2ccccc2)nc2ccccc21	?	.	.	?	?
Clc1ccccc1NCSC1=NCCS1	/	.	.	/	/
COc1ccc(CCN(Cc2ccccn2)C(=S)Nc2ccc(C)cc2)cc1OC	?	.	.	.	.
Cc1nc2ccc(Cc3ccc4nc(C)[nH]c4c3)cc2[nH]1	.	.	.	.	.
CCOC(=O)c1c(C)[nH]c(C)c1C(=O)COC(=O)Cc1ccc(OC)c(OC)c1	/	.	.	/	/
Cc1ccc(C)c(N2C(=O)CC(Cc3ccc(Cl)cc3)C2=O)c1 (stereo unspecified)	.	.	.	.	.
C/C(=N/NC(=O)c1ccc2c(c1)OCO2)c1ccc(NC(=O)c2ccc(F)cc2)cc1	.	.	.	/	.
CCS(=O)(=O)c1ccc2c(c1)N(S(=O)(=O)c1ccc(Cl)cc1)CC(C(=O)O)O2 (stereo unspecified)	.	.	.	.	.
CCc1nnc(NC(=O)C2c3ccccc3Oc3ccccc32)s1	11µM	.	.	.	?
O=C(/C=C/c1ccccc1)Nc1ccc(CN2CCOCC2)cc1	.	.	/	.	.
Cc1ccc(C(=O)NNC(=O)CCCN2C(=O)/C(=C/c3ccccc3Cl)SC2=S)cc1	2.8µM	.	.	.	3.2µM
O=C(NNc1nc(-c2ccccc2)cs1)c1ccco1	3.5µM	.	.	.	5µM
SMILES	RORg inh	Six1-Eya2 blk	CtBP-E1A inh	PKM2 activator	Gal4-VP16 FLuc
CCc1ccc(O)c(N=Cc2ccccc2O)c1	12.6µM	.	.	.	.
COc1ccc(CCC(=O)O)cc1OC	.	.	.	.	.
O=[N+]([O-])c1ccc(Cl)c(/C=N/n2c(C3CCCCC3)n[nH]c2=S)c1	.	.	.	.	.
Cn1c2ccccc2c2cc(/C=N/NC(=O)c3cc(O)ccc3O)ccc21	?	-68.7	?	.	?
CCN(CC)S(=O)(=O)c1cc(C(=O)OCC(=O)Nc2ccc(-c3nc4ccc(C)cc4s3)cc2)ccc1F	12.6µM	.	.	.	8.91µM
O=C(N/N=C/c1nn(-c2ccccc2)cc1-c1ccccc1)c1ccncc1	1.58µM	.	.	.	3.16µM
CC(C)Sc1nc2ccccc2n1CC(=O)O	.	.	.	.	.
Cc1cc(C)n(-c2nc(Nc3ccccc3)nc(-n3nc(C)cc3C)n2)n1	.	.	?	.	.
COc1ccc2c(c1)sc(=N)n2C	.	.	.	.	.
COc1ccc(/C=N/Nc2ccc(C(=O)O)cc2)cc1Br	39.8µM	.	.	.	.
COc1ccc(C(=O)c2c3ccc(C(F)(F)F)cc3[n+]([O-])n2CCCN)cc1	/	.	.	/	/
CCCCCCCCc1nc(=S)[nH][nH]1	10µM	.	.	?	?
O=C1c2cccc(OCC(=O)N3N=C(c4cccs4)CC3c3ccc(F)cc3)c2CCN1Cc1cccnc1 (stereo unspecified)	.	.	.	.	?
Cc1ccc2oc(-c3ccccc3)c(O)c(=O)c2c1	6.3µM	/	/	/	14µM
O=C(NC(=S)NCc1ccc(F)cc1)c1ccccc1	5.01µM	.	.	.	?
COc1cccc(C(=O)N2CCN(C3CCN(Cc4ccccc4)CC3)CC2)c1OC	.	.	.	.	.
CCN(CC)CCn1c(NCc2cc(OC)ccc2OC)nc2ccccc21	?	.	.	.	.
CCc1cc(-c2n[nH]c(C)c2Oc2ccc(C(C)C)cc2)c(O)cc1O	7.08µM	.	.	.	?
O=C(O)COc1ccccc1/C=N/n1c(C2CCCCC2)n[nH]c1=S	.	.	.	/	.
CC(=O)N/N=C/C1=CCC2CC1C2(C)C (stereo unspecified)	.	.	.	.	.
Cc1cc(=O)[nH]c2c(C)cc(S(=O)(=O)N3CCCCC3)cc12	5.6µM	.	.	/	.
CC1=NN(C(=O)c2cccc(Cn3nc(C)c([N+](=O)[O-])c3C)c2)C(O)(C(F)(F)F)C1 (stereo unspecified)	3.16µM	.	.	.	7.08µM
COc1ccccc1-c1nnc(NC(=O)C(C)Sc2nncn2C)s1 (stereo unspecified)	.	.	/	.	.
CCCc1ncc(C(O)(c2ccccc2)c2ccc(C)cc2)n1C (stereo unspecified)	?	.	.	.	.
Cc1ccc(Cl)cc1Nc1nc(-c2sc(NC(=O)C(C)(C)C)nc2C)cs1	?	.	.	.	11.2µM
SMILES	RORg inh	Six1-Eya2 blk	CtBP-E1A inh	PKM2 activator	Gal4-VP16 FLuc
CCOC(=O)C1CCN(C(=O)c2c(C)oc3c2C(=O)c2ccccc2C3=O)CC1	11µM	.	.	.	?
COCCCNC(=S)Nc1ccc(OC(F)F)cc1C	11µM	.	.	.	.
O=C(Cn1ccccc1=O)Nc1ccc(Cl)c(S(=O)(=O)N2CCCCC2)c1	/	.	/	/	/
CC(C)(C)c1ccc(S(=O)(=O)/C=C\C#N)cc1	0.63µM	/	/	/	0.79µM
Cc1ccc(-c2nc(SC(C)C(=O)N3CCOCC3)n[nH]2)cc1 (stereo unspecified)	.	.	.	/	.
COc1cc(CO)ccc1OCC(=O)N1CCc2ccccc21	2.5µM	.	.	.	?
Oc1ccc(/C=N/Nc2ncc(Cl)cc2Cl)cc1	?	.	.	/	.
